# Reference: PubChem BioAssay (NCI)
# About 83,000 compounds went through this panel and 20% of them were active in at least one assay; those are over-represented in the sample as a whole.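 The test compound was applied at a single concentration to cells in 96-well plates for 48 hours, and percent growth was recorded.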 Activity calls are given as the source filed them. How the source made its calls: active means growth percent below 10; inactive means the rest.
# Tested on: UACC-257 melanoma
# Test: NCI-60 one-dose screen, 48 h (100 = growth as untreated, 0 = no growth, -100 = all killed)
# Details: 10 µM
row,SMILES,growth
1,CC(C)[N+]1(C)C2CC[C@@H]1CC(OC(=O)C(CO)c1ccccc1)C2 (stereo not given in full),96.9% (inactive)
2,Cc1ccccc1N1C(=O)c2cc(S(N)(=O)=O)c(Cl)cc2NC1C (stereo not given),102% (inactive)
3,Nc1cc(-c2ccncc2)c[nH]c1=O,111% (inactive)
4,COc1cc(CNC(=O)C2CSC3(C)c4ccccc4C(=O)N23)cc(OC)c1OC (stereo not given),73.8% (inactive)
5,C[C@@H](O)[C@H]1C(=O)N2C(C(=O)O)=C(SC3CN[C@H](C(=O)N(C)C)C3)[C@H](C)[C@H]12 (stereo not given in full),106% (inactive)
6,CN1C(C(=O)Nc2ccccn2)=C(O)c2sc(Cl)cc2S1(=O)=O,100% (inactive)
7,CCCN1CN2C(=O)N3CN(CCC)CN4C(=S)N(C1)C2C34 (stereo not given),92.9% (inactive)
8,COc1ccc(-c2nn(-c3cccc(Cl)c3)cc2C=C(C#N)C#N)cc1,38.5% (inactive)
9,CCCCCC(=O)O[C@]1(C(C)=O)CCC2C3CCC4=CC(=O)CC[C@]4(C)C3CC[C@@]21C (stereo not given in full),14% (inactive)
10,O=c1[nH]c(=O)n(C2C[C@H](O)[C@@H](CO)O2)cc1C(F)(F)F (stereo not given in full),107% (inactive)

# Tested on: M14 melanoma
# Test: as above
# Details: 10 µM
row,SMILES,growth
1,CC(C)[N+]1(C)C2CC[C@@H]1CC(OC(=O)C(CO)c1ccccc1)C2 (stereo not given in full),110% (inactive)
2,Cc1c2c[n+](C(C)C)ccc2c(C)c2c1[nH]c1ccccc12,30% (inactive)
3,Cc1ccc(-n2c(C)nn3c(=O)c4c5c(sc4nc23)CN(C)CC5)cc1,95.8% (inactive)
4,CCCCCCCCCCCCCCCCCC[n+]1ccc2c(C)c3c(c(C)c2c1)c1cc(O)ccc1n3CC,-2.39% (active)
5,Cc1c2cnccc2c(C)c2c1c1cc(O)ccc1n2C(C)C,-19% (active)
6,COc1ccc(C(=O)CSc2nc(-c3cc(OC)ccc3OC)cc(-c3ccc(OC)cc3)c2C#N)cc1,93.9% (inactive)
7,CCn1c2ccc(O)cc2c2c(C)c3c[n+](C)ccc3c(C)c21,51.8% (inactive)
8,Cc1ccccc1N1C(=O)c2cc(S(N)(=O)=O)c(Cl)cc2NC1C (stereo not given),111% (inactive)
9,N#Cc1c(-c2ccc(Cl)cc2)cc(-c2cc(O)ccc2O)nc1N,2.5% (active)
10,CN1CCc2c(sc3nc4n(-c5ccc(Cl)cc5)c(=O)[nH]n4c(=O)c23)C1,99.3% (inactive)
11,Cn1c2ccccc2c2c3[nH][nH]c(=O)c3c3c4ccccc4[nH]c3c21,17.4% (inactive)
12,O=C1c2c(c3c4ccccc4n(CCCCCCN4CCOCC4)c3c3[nH]c4ccccc4c23)C(=O)N1O,81.9% (inactive)
13,Nc1ccccc1NC(=O)c1ccc(CCCC(=O)Nc2ccc(C3CC3N)cc2)cc1 (stereo not given),27% (inactive)
14,Nc1nc(-c2cccnc2)nc2c1sc(=S)n2-c1ccccc1,106% (inactive)
15,Nc1cc(-c2ccncc2)c[nH]c1=O,107% (inactive)
16,COc1cc2c3c(n([C@H]4CCOC4)c(=O)c2cc1OC)-c1cc2c(cc1C3=O)OCO2,23% (inactive)
17,C=C/C(C)=C/C[C@]1(C)[C@H](C)[C@@H](OC(=O)CCC)[C@H](O)[C@@]23C(=C[C@H](OC)C[C@@H]12)[C@@H](OC(=O)CCC)O[C@H]3OC(C)=O,-45.7% (active)
18,Fc1ccc2[nH]cc(-c3nc(-c4ccsc4)cs3)c2c1,93.7% (inactive)
19,CN1CCc2c(sc3nc4n(-c5ccc(Cl)cc5)cnn4c(=O)c23)C1,96.8% (inactive)
20,O=C(CCCNC(=O)c1nc(-c2ccccc2)n(-c2ccccc2)n1)NO,98% (inactive)

row,SMILES,growth
1,Nc1ccc(-c2cccs2)cc1NC(=O)c1ccc(CCCC(=O)Nc2ccc(C3CC3N)cc2)cc1 (stereo not given),70.8% (inactive)
2,CCOC(=O)c1sc2ncnc(Nc3ccc(NC(=O)Nc4ccc(Cl)cc4)cc3)c2c1C,64.8% (inactive)
3,CCNc1nc(C(F)(F)F)nc2c1sc(=S)n2-c1ccccc1,108% (inactive)
4,COc1ccc([C@H]2[C@H](C(=O)Nc3cccnc3)c3ccccc3C(=O)N2c2ccccc2)cc1,86.2% (inactive)
5,O=C(CCCCNC(=O)c1nc(-c2ccccc2)n(-c2ccccc2)n1)NO,66.8% (inactive)
6,COc1cc(CNC(=O)C2CSC3(C)c4ccccc4C(=O)N23)cc(OC)c1OC (stereo not given),108% (inactive)
7,COc1cc2c3c(n(C4CCNCC4)c(=O)c2cc1OC)-c1cc2c(cc1C3=O)OCO2,-76.1% (active)
8,C[C@@H](O)[C@H]1C(=O)N2C(C(=O)O)=C(SC3CN[C@H](C(=O)N(C)C)C3)[C@H](C)[C@H]12 (stereo not given in full),100% (inactive)
9,COc1cc2c3c(n([C@@H]4CCOC4)c(=O)c2cc1OC)-c1cc2c(cc1C3=O)OCO2,16.5% (inactive)
10,CCOC(=O)c1sc2ncnc(Nc3ccc4c(cnn4C(=O)Nc4ccc(C)c(Cl)c4)c3)c2c1C,103% (inactive)
11,CN1C(C(=O)Nc2ccccn2)=C(O)c2sc(Cl)cc2S1(=O)=O,108% (inactive)
12,CCCN1CN2C(=O)N3CN(CCC)CN4C(=S)N(C1)C2C34 (stereo not given),94.5% (inactive)
13,COc1ccc(-c2cc(-c3cc(OC)ccc3OC)nc(N)c2C#N)cc1,79.8% (inactive)
14,c1cncc(-c2csc(-c3c[nH]c4ccccc34)n2)c1,85.8% (inactive)
15,c1cnc2[nH]cc(-c3nc(-c4ccsc4)cs3)c2c1,104% (inactive)
16,COc1ccc(-c2nn(-c3cccc(Cl)c3)cc2C=C(C#N)C#N)cc1,-18% (active)
17,CCOC(=O)c1sc2ncnc(Nc3ccc4c(cnn4C(=O)Nc4ccccc4)c3)c2c1C,63.7% (inactive)
18,CCCCCC(=O)O[C@]1(C(C)=O)CCC2C3CCC4=CC(=O)CC[C@]4(C)C3CC[C@@]21C (stereo not given in full),23.8% (inactive)
19,CCn1cc(CNc2ccc(C(=O)Nc3ccc4ccccc4c3)cc2)c(C)n1,45.1% (inactive)
20,O=c1[nH]c(=O)n(C2C[C@H](O)[C@@H](CO)O2)cc1C(F)(F)F (stereo not given in full),108% (inactive)
